Experimental data published in PMC4552634, “A New Set of Chemical Starting Points with Plasmodium falciparum Transmission-Blocking Potential for Antimalarial Drug Discovery” (PLoS ONE, 2015).
Out of some 13,000 compounds screened, about 3,200 (25%) showed an effect of 50% or more. The list shows a part of the results.

tested on: P. falciparum stage V gametocytes; design: BacTiter-Glo ATP luminescence viability of purified stage V gametocytes in 384-well plates, per cent inhibition versus DMSO; settings: 48 h, 5 µM; inhibitor

SMILES	% Inhibition
COc1ccc2ncc(F)c([C@@H](O)CN3CCC(NCc4cc5c(cn4)OCCO5)CC3)c2c1 [TCMDC-135379]	9.097%
COc1cccc2cc(C(=O)N[C@@H](CC(C)C)C(=O)N[C@H](C=NNC(=O)OC(C)(C)C)Cc3ccccc3)oc12 [TCMDC-136073]	-20.59%
CCOc1cc(NC(=O)Nc2ccnc3ccccc23)cc(OC)c1 [TCMDC-139788]	14.31%
N=C(/N=C(/NCCCCCCN/C(=N\C(=N)Nc1ccc(Cl)cc1)N1CCOCC1)N1CCOCC1)Nc1ccc(Cl)cc1 [TCMDC-131813]	108.7%
O=C(NCC1CCN(C/C=C/c2ccccc2)CC1)Nc1ccc(Oc2ccccc2)cc1 [TCMDC-139153]	95.36%
COc1ccc2nccc([C@@H](O)CN3CCC(NCc4ccc5sc(=O)[nH]c5c4)CC3)c2c1 [TCMDC-141199]	32.68%
CCc1cc2c(cc1OCCN(C)C)N(C(=O)Nc1ccc(-c3ccncc3)c(Cl)c1)CC2 [TCMDC-139214]	8.963%
Cc1[nH]c2ccccc2c(=O)c1-c1ccc(Cl)cc1 [TCMDC-137172]	25.44%
O=C(Nc1ccc2c(c1)CCC2)N[C@H]1CCN(CCCCCNC(=O)C2CC2c2ccc(Cl)c(Cl)c2)C1 (stereo partly shown) [TCMDC-136264]	5.581%
COc1cc(C(=O)N2CCN(C(C)C)CC2)ccc1CN(C)CCCN1CCN(c2cccc(Cl)c2Cl)CC1 [TCMDC-136519]	106.1%
CC(C)Sc1nc2c(c(=O)n1Cc1ccco1)C1(CCCCC1)Cc1ccccc1-2 [TCMDC-125100]	0.5988%
O=C(NC1CCC(N2CCN(c3cccc(C(F)(F)F)c3)CC2)CC1)c1cc2ccccc2[nH]1 (stereo not shown) [TCMDC-132885]	32.36%
CCNC(=O)Nc1ccc(-c2cnc(N)c(-c3nc4ccc(OC)cc4[nH]3)c2)cc1 [TCMDC-135321]	-14.13%
CCC[C@@H]([C@@H](CC1CCCCC1)C(=O)NC(C(=O)Nc1nccs1)C(CC)c1ccccc1)N(O)C=O (stereo partly shown) [TCMDC-137999]	-15.87%
COC(=O)Nc1ccc(-c2ccc(C(=O)NC3CCN(C[C@H](O)c4ccnc5ccc(OC)cc45)CC3)cc2)c(C)c1 [TCMDC-141170]	-22.09%
Cc1[nH]c(C)c(-c2ccc(-c3ccc(C(F)(F)F)cc3C(F)(F)F)nc2)c(=O)c1Br [TCMDC-136013]	70.39%
Ic1cc(CNC2CCCCC2)ccc1OCc1cccc(COc2ccc(CNC3CCCCC3)cc2I)c1 [TCMDC-137261]	115.7%
COc1ccccc1CCNc1nc(C)cc(NCCC(=O)NCCOc2ccccc2)n1 [TCMDC-134799]	41.79%
CCCC1(C)CSc2ccccc2C(c2ccccc2)N1 (stereo not shown) [TCMDC-137314]	11.78%
CCN1CCN(C(=O)NC(C(=O)N2CCCC(COc3ccc(Cc4ccccc4)cc3)C2)c2cccs2)C(=O)C1=O (stereo not shown) [TCMDC-139273]	35.06%
CCc1ccc(CN2CCC(CNC(=O)c3cc(-c4cccc(C(F)(F)F)c4)cs3)C2)cc1 (stereo not drawn) [TCMDC-134430]	102.1%
Cc1c(C)c2c(c(C)c1O)CCC(C)(CCC(=O)O)O2 (stereo not drawn) [TCMDC-131686]	-4.216%

SMILES	% Inhibition
O=C(Nc1cccc(-c2nn3ccccc3c2-c2ccnc(Nc3ccccc3)n2)c1)c1cc(F)ccc1F [TCMDC-135823]	-54.26%
CCCc1cc(Cc2cnc(N)nc2N)cc(OC)c1OC [TCMDC-137647]	0.312%
CCN1CCC(N(Cc2ccc(-c3ccc(C(F)(F)F)cc3)cc2)C(=O)Cn2c(SCc3cccc(F)c3F)cc(=O)c3ccccc32)C1 (stereo not shown) [TCMDC-141301]	106.2%
Cc1cc(N(C)C)nc(Nc2ccc(NC(=O)c3ccccc3Cl)cc2)n1 [TCMDC-124722]	-1.9%
CCCCNCc1ccc(-c2nc(CN(Cc3ccc(Cl)c(Cl)c3)C(=O)CN(C)C)cs2)cc1 [TCMDC-141703]	68.39%
O=S(=O)(c1cccc(C(F)(F)F)c1)N1CCC(CO)(Cc2cccc(C(F)(F)F)c2)CC1 [TCMDC-124606]	41.83%
CC1(C)N=C(N)N=C(N)N1OCOc1ccc(Cl)cc1 [TCMDC-131734]	26.86%
Cc1cccc2[nH]c(-c3ccc(-c4cccc(NC(=O)c5ccncc5)c4)cc3)nc12 [TCMDC-136958]	22.27%
O=C(NC1CCN(Cc2ccsc2)CC1)c1ccc(-c2cccc(C(F)(F)F)c2)s1 [TCMDC-134366]	17.83%
CN1CCC(Oc2ccc(CN3CC[C@H](NC(=O)c4cccc(C#N)c4)C3)c3ccccc23)C1 (stereo partly shown) [TCMDC-135277]	88.31%
COc1ccc(-c2cccc(NC(=O)c3ccc(Cl)cc3)c2)cc1CN1CCC(O)CC1 [TCMDC-132606]	-74.32%
Cc1cccc2nc(-c3ccc(-c4cccc(NC(=O)C(C)CN(C)C)c4)s3)[nH]c12 (stereo not shown) [TCMDC-137116]	33.05%
CS(=O)(=O)c1ccc(CNCc2ccc(-c3cccc(-c4nc5ccccc5[nH]4)c3)cc2)cc1.O=C(O)C(F)(F)F [TCMDC-132557]	-11.29%
Clc1ccc(-c2csc3ncnc(Cl)c23)cc1 [TCMDC-123811]	48.01%
CC(C)CN1CCC(N(C)c2cc(NC(=O)c3cccc(F)c3)ccn2)CC1 [TCMDC-135022]	-32.51%
CCCCCCCn1c2c(c(=N)c3c1CCC3)CCCC2 [TCMDC-125606]	41.76%
CC(=O)Nc1cccc(Nc2c3ccccc3nc3ccccc23)c1 [TCMDC-123741]	-71.42%
CCOc1ccc(CCC(=O)O)cc1OCC [TCMDC-124302]	4.043%
CCN(CC)CCN(Cc1ccc(-c2ccc(C(F)(F)F)cc2)cc1)C(=O)Cn1c(CCc2cccc(F)c2F)c(C)c(=O)c2ccccc21 [TCMDC-141313]	76.85%
Cc1cccc2[nH]c(-c3ccc(-c4ccc(NC(=O)Nc5cccc(C#N)c5)cc4)cc3)nc12 [TCMDC-133196]	-20.21%
COc1ccc2nccc(CCC3(O)CCC(NCc4cc5c(cc4F)SCC(=O)N5)CC3)c2c1 (stereo not drawn) [TCMDC-141917]	62.44%
Cc1cc(NCCC(=O)NCCOc2ccccc2)nc(NCCOc2ccccc2)n1 [TCMDC-134877]	53.53%

SMILES	% Inhibition
CO/C(=C\C=C\c1cc2cc(Cl)c(Cl)cc2[nH]1)C(=O)NCCCN(C)CCN(C)c1ccccc1 [TCMDC-139497]	-12.25%
Cc1ccc(CNC(=O)[C@H](Cc2ccccc2)Nc2cc(C)nc(NCC3CCCCC3)n2)cc1 [TCMDC-134932]	-13.97%
Cl.Oc1ccc(Nc2nc(N3CCCC3)c3ccccc3n2)cc1 [TCMDC-123532]	79.67%
Cc1ccc(C(=O)Nc2ccc(-c3nc4ccccc4[nH]3)cc2)cc1S(=O)(=O)N1CCOCC1 [TCMDC-124532]	-13.26%
c1ccc(Oc2ccc(Nc3ccnc(Nc4ccc(OCCN5CCCCC5)cc4)n3)cc2)cc1 [TCMDC-138583]	-73.3%
O=C(Nc1cccc(-c2ccc(-c3nc4ccccc4[nH]3)cc2)c1)Nc1ccc(F)c(F)c1F [TCMDC-133230]	-14.97%
O=C(Nc1ccc(C(F)(F)F)cc1)N[C@H]1CCN(CCCCCNC(=O)C2CC2c2ccc(Cl)c(Cl)c2)C1 (stereo partly shown) [TCMDC-136272]	93.26%
CC(Oc1ccc(Cl)cc1)C(=O)Nc1cc(C(F)(F)F)ccc1N1CCOCC1 (stereo not shown) [TCMDC-125311]	3.686%
COc1cc(NC(=O)c2c(-c3c(Cl)cccc3Cl)noc2C)c(OC)cc1Cl [TCMDC-125477]	-41.77%
CNC(=O)c1ccc2[nH]cc(C3CCN(CC4CCC(NC(=O)/C=C/c5ccccc5Cl)CC4)CC3)c2c1 (stereo not shown) [TCMDC-139978]	-4.902%
Cc1cc(OCC2CCN(c3ncc(C(=O)NC4CC4)cc3Cl)CC2)ccc1F [TCMDC-134032]	14.47%
COCCCn1c(=N)c(C(=O)NCCc2ccc(OC)cc2)cc2c(=O)n3cccc(C)c3nc21 [TCMDC-125085]	9.799%
Cc1cc(C)c(NC(=O)N2CCCN(CCCCCNC(=O)/C=C/c3ccc(Cl)c(Cl)c3)CC2)c(C)c1 [TCMDC-135753]	28.16%
CN(C)CCN(C)Cc1ccc(-c2cccc(NC(=O)c3cccc(C#N)c3)c2)cc1 [TCMDC-132651]	-77.89%
COc1cccc(CNc2ncc(-c3ccsc3)c(-c3nccs3)n2)c1 [TCMDC-125375]	51.63%
Fc1ccc(COc2ccc(Nc3ncnc4ccc(I)cc34)cc2Cl)cc1 [TCMDC-138628]	-1.956%
OC(CNC1CCCCC1)c1ccc(Cl)c(Cl)c1 (stereo not drawn) [TCMDC-123990]	75.22%
COC(=O)Nc1cc(C(F)(F)F)ccc1N1CCCC(NS(=O)(=O)c2ccc(C(C)(C)C)cc2)C1 (stereo not shown) [TCMDC-134158]	-30.72%
CCOCCCNc1nc2cc(OC)c(OC)cc2c2nc(-c3ccccc3)nn12 [TCMDC-124406]	-8.61%
O=C(CCCCCNC(=O)c1ccc(O)c(-c2ccc(Cl)c(Cl)c2)c1)NCc1cccc(C(F)(F)F)c1 [TCMDC-140831]	18.4%
